SMILES strings stand for the structures. Values joined by “and” are separate entries in the source; they are usually repeats but may differ in a detail not shown here. Equal values may be shown once. Results filed as inconclusive are left out. A structure can be active in one record and inactive in another. Active and inactive are the calls of the source. Unless noted, calls come from the whole dose curve; as a rule, active = well fitted curve in the direction sought with a large enough effect in the repeat runs; inconclusive = weak or mixed curves; inactive = no such curve, though single readings can be large; an effect the other way counts as inactive or inconclusive.

Assay [1] in a line: qHTS assay to identify small molecule agonists of the hypoxia (HIF-1) signaling pathway - cell viability counter screen (AID 1224844; calls by dose curve; note: nearly all actives have a fitted effect of over 50% in size; note: potency is the fitted concentration of half-maximal effect). The note with it: HRE-bla ME-180 viability, CellTiter-Glo luminescence, 17 h; series mostly up to 76.8 µM. The procedure, abridged: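 Cytotoxicity was measured in parallel with the HRE-driven beta-lactamase readout: after 17 hrs of compound exposure at 37C, HRE-bla ME-180 cells received CellTiter-Glo and luminescence was recorded 30 min later.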
Background: qHTS replaces the single test concentration by a dilution series.

Assay [2] in a line: qHTS assay to identify small molecule agonists of H2AX (AID 1224845; active = well fitted activation curve with a large enough effect in the signal ratio in the repeat runs, not every such curve was filed as active; the % refers to the signal ratio). The settings on record: CHO-K1 phospho-H2AX Ser139 HTRF, 3 h; series mostly up to 154 µM. The procedure, abridged: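 Wild-type CHO-K1 cells, plated overnight, exposed 3hr at 37C to 15 concentrations (0.76% DMSO final). Lysed, then HTRF anti-pH2AX (S139) cryptate and anti-H2AX-d2 antibodies, 24 hr room temperature; 665/620 nm emission read.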

The nature of assay [3]: qHTS assay to identify small molecule agonists of the hypoxia (HIF-1) signaling pathway (AID 1224846; active = well fitted activation curve with a large enough effect in the signal ratio in the repeat runs, not every such curve was filed as active; the % refers to the signal ratio). The note with it: HRE-bla ME-180 cells, beta-lactamase ratio, 17 h; series mostly up to 76.8 µM. The essentials: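 Compounds from the Tox21 10K library, dissolved in DMSO, are tested for induction of a hypoxia response element–controlled beta-lactamase reporter in ME-180 cells. Exposure lasts 17 hrs at 37C after a 5 hr settling period, followed by CCF4-AM FRET substrate.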

Assay [4] can be described thus: qHTS RealTime-Glo MT Cell Viability Assay in HepG2 cells - 24 hour (AID 1224867). Note: nearly all actives have a fitted effect of over 50% in size. Note: potency is the fitted concentration of half-maximal effect. The settings on record: RealTime-Glo luminescence; series mostly up to 76.8 µM. The essentials:
(§1)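 Cells + NanoLuc/prosubstrate dispensed (600 cells/well) → 5 h at 37 C/5% CO2 → compounds in DMSO transferred → 40 h incubation at 37 C, luminescence read at 0, 8, 16, 24, 32, 40 h.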

Assay [5] in a line: A CellTox Green Cytotoxicity Assay to monitor cytotoxicity in HEK293 cells - 0 hour (AID 1224869). Note: nearly all actives have a fitted effect of over 50% in size. Note: potency is the fitted concentration of half-maximal effect. The settings on record: CellTox Green fluorescence; series mostly up to 76.8 µM. The procedure, abridged: (§2)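 Cells (HEK293, 600/well) and dye reagent are dispensed together. After 5 h at 37 C, 23 nL compound is pinned in. Plates stay at 37 C for 40 h with fluorescence read at 0h, 8h, 16h, 24h, 32h and 40h.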

A short description of assay [6]: qHTS RealTime-Glo MT Cell Viability Assay in HepG2 cells - 40 hour (AID 1224870). Note: nearly all actives have a fitted effect of over 50% in size. Note: potency is the fitted concentration of half-maximal effect. The note with it: RealTime-Glo luminescence; series mostly up to 76.8 µM. The procedure, abridged: (§3)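 HepG2 cells (600/well) mixed with RealTime-Glo MT reagent, settled 5 h at 37 C/5% CO2 before compound addition. Nonlytic NanoLuc luminescence from viable-cell prosubstrate reduction read repeatedly during 40 h treatment at 37 C.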

Assay [7] in a line: A CellTox Green Cytotoxicity Assay to monitor cytotoxicity in HEK293 cells - 40 hour (AID 1224871). Note: nearly all actives have a fitted effect of over 45% in size. Note: potency is the fitted concentration of half-maximal effect. The note with it: CellTox Green fluorescence; series mostly up to 76.8 µM. The essentials: as §2
A short description of assay [8]: qHTS RealTime-Glo MT Cell Viability Assay in HEK293 cells - 16 hour (AID 1224872). Note: nearly all actives have a fitted effect of over 50% in size. Note: potency is the fitted concentration of half-maximal effect. The settings on record: RealTime-Glo luminescence; series mostly up to 76.8 µM. The procedure, abridged:
(§4)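 Tox21 10K qHTS, HEK293, 600 cells/well, RealTime-Glo reagent co-dispensed with cells; 5 h preincubation, compound by pintool, 37 C, luminescence at 0–40 h.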

A short description of assay [9]: qHTS RealTime-Glo MT Cell Viability Assay in HepG2 cells - 8 hour (AID 1224873). Note: nearly all actives have a fitted effect of over 55% in size. Note: potency is the fitted concentration of half-maximal effect. The note with it: RealTime-Glo luminescence; series mostly up to 76.8 µM. The essentials: as §3
Assay [10] can be described thus: qHTS RealTime-Glo MT Cell Viability Assay in HEK293 cells - 40 hour (AID 1224874). Note: nearly all actives have a fitted effect of over 50% in size. The settings on record: RealTime-Glo luminescence; max response: stronger effect = lower value. The procedure, abridged:
(§5)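 Real-time viability in HEK293: signal arises when living cells convert a prosubstrate for NanoLuc in the medium, so luminescence tracks viable cell number. Compound (23 nL, DMSO) added 5 h post-seeding; kinetic reads at 0–40 h, 37 C.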

Assay [11] is described as follows: A CellTox Green Cytotoxicity Assay to monitor cytotoxicity in HEK293 cells - 24 hour (AID 1224875). Note: nearly all actives have a fitted effect of over 45% in size. The note with it: CellTox Green fluorescence; series mostly up to 76.8 µM. The procedure, abridged: as §2
A short description of assay [12]: A CellTox Green Cytotoxicity Assay to monitor cytotoxicity in HepG2 cells - 16 hour (AID 1224876). Note: nearly all actives have a fitted effect of over 45% in size. Note: potency is the fitted concentration of half-maximal effect. The note with it: CellTox Green fluorescence; series mostly up to 76.8 µM. The procedure, abridged:
(§6)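 Cells and non-lytic dye reagent are dispensed together (600 HepG2 cells/well) and incubated 5 h before DMSO compound transfer. Kinetic fluorescence is then recorded in the same wells during 40 h at 37 C.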

Assay [13] in a line: qHTS RealTime-Glo MT Cell Viability Assay in HepG2 cells - 32 hour (AID 1224877). Note: nearly all actives have a fitted effect of over 55% in size. Note: potency is the fitted concentration of half-maximal effect. The note with it: RealTime-Glo luminescence; series mostly up to 76.8 µM. The procedure, abridged:
as §1

The nature of assay [14]: A CellTox Green Cytotoxicity Assay to monitor cytotoxicity in HepG2 cells - 24 hour (AID 1224878). Note: nearly all actives have a fitted effect of over 45% in size. Note: potency is the fitted concentration of half-maximal effect. The settings on record: CellTox Green fluorescence; series mostly up to 76.8 µM. The procedure, abridged: as §6
Assay [15] is described as follows: A CellTox Green Cytotoxicity Assay to monitor cytotoxicity in HepG2 cells - 40 hour (AID 1224879). Note: nearly all actives have a fitted effect of over 40% in size. Note: potency is the fitted concentration of half-maximal effect. The settings on record: CellTox Green fluorescence; series mostly up to 76.8 µM. The procedure, abridged:
as §6

A short description of assay [16]: qHTS RealTime-Glo MT Cell Viability Assay in HEK293 cells - 0 hour (AID 1224880). The note with it: RealTime-Glo luminescence; series mostly up to 76.8 µM. The essentials: as §5
Assay [17] in a line: qHTS RealTime-Glo MT Cell Viability Assay in HEK293 cells - 32 hour (AID 1224868). Note: nearly all actives have a fitted effect of over 50% in size. Note: potency is the fitted concentration of half-maximal effect. The settings on record: RealTime-Glo luminescence; series mostly up to 76.8 µM. The procedure, abridged: as §4
Assay [18] can be described thus: qHTS assay to identify small molecule agonists of H2AX - cell viability counter screen (AID 1224847; calls by dose curve; note: top concentration of the series differs between compounds; nearly all actives have a fitted effect of over 30% in size). The settings on record: CHO-K1 viability, CellTiter-Glo luminescence, 3 h; series mostly up to 154 µM. The essentials:
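CHO-K1 wt, 1000 cells/well, o/n 37C; cpds 15 conc, 3 h 37C, 0.76% DMSO; CellTiter-Glo, 30 min RT, luminescence.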

The nature of assay [19]: qHTS assay to identify small molecule antagonists of the estrogen related receptor (ERR) signaling pathway from Tox21 library (AID 1224848). Note: nearly all actives have a fitted effect of over 50% in size. The settings on record: ERR reporter cell line, luciferase antagonist mode, 18 h; series mostly up to 92.4 µM. The essentials:
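Quantitative high-throughput format: ERR reporter cells (2,000/well) pre-incubated 6 h, treated 18 h at 37 C with compounds in DMSO alongside positive and negative controls, then read by ONE-Glo luminescence.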

Assay [20] is described as follows: qHTS assay to identify small molecule agonists of the estrogen related receptor (ERR) signaling pathway from Tox21 library (AID 1224849; calls by dose curve; note: nearly all actives have a fitted effect of over 15% in size). The note with it: ERR reporter cell line, ONE-Glo luciferase, 18 h. The essentials: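 Cells carrying the ERR reporter were plated and allowed to settle for 6 h, exposed to library compounds for 18 h at 37 C, then lysed with ONE-Glo and luminescence measured.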
% is set by controls: 0 for no effect and ±100 for the full control effect.

Turning to `O=C(O)c1nc(Cl)ccc1Cl`, the Potency result in [1], in assay [2], in assay [4], in assay [5], in assay [6] and in [7] was “inactive” in each case. The Potency entry in assay [8], in assay [9], in assay [11], in assay [12], in [13] and in [14] was “inactive” throughout. The Potency result in assay [15] is “inactive”. In addition, the result in [3] and in assay [16] was inactive. The max response in [10] is 3.62% (inactive) and 10.3% (inactive) and 7.66% (inactive).
`Nc1ccc(-c2ccc(N)c(Cl)c2)cc1Cl`: in [1], the Potency entry was “inactive”. Besides, the result in assay [3] and in assay [16] was inactive. Besides, the Potency entry in assay [4] was “inactive and 49 µM (active)”; in assay [17], 12.4 µM (active) and 18.2 µM (active) and 21.9 µM (active); in [5], “inactive and 38.9 µM (active)”; in assay [6] it was “inactive and 54.9 µM (active)”; in assay [7] it was “inactive and 43.6 µM (active)”; in assay [9], “inactive and 43.6 µM (active)”. Further, the Potency result was “inactive and 43.6 µM (active)” in assay [12]; “inactive and 49 µM (active)” in assay [13]; “inactive and 27.5 µM (active)” in assay [14]; 15.6 µM (active) and 12.9 µM (active) and 27.5 µM (active) in [15].
For `N#CS`, the Potency entry in assay [1], in [2], in [18], in [4], in assay [17] and in assay [5] was “inactive” throughout. In addition, the Potency result in [6], in assay [7], in assay [8], in assay [9], in assay [11] and in assay [12] was “inactive” in each case. In addition, the Potency entry in assay [13], in assay [14] and in assay [15] was “inactive” in each case. Moreover, the max response in assay [10] was 6.52% (inactive) [middle of 4 runs]. Also, the result in [16] was inactive.
Regarding `CCCCCCCCCCCCCCCCn1cc[n+](C)c1`, the Potency entry was “inactive and 49.4 µM (active) and 31 µM (active)” in [1]; “inactive and 49.4 µM (active) and 43.8 µM (active)” in assay [4]; “inactive and 39.2 µM (active) and 31 µM (active)” in assay [6]; “inactive and 19.7 µM (active) and 24.6 µM (active)” in [7]; “inactive and 24.8 µM (active) and 24.6 µM (active)” in assay [8]; “inactive and 49.1 µM (active)” in [9]. Moreover, the Potency result in assay [12] is “inactive and 49.4 µM (active) and 39 µM (active)”; in assay [13], “inactive and 49.4 µM (active) and 34.8 µM (active)”; in [14] it was “inactive and 44 µM (active) and 24.6 µM (active)”. For the same molecule, the Potency result in [2] and in assay [5] was “inactive” throughout. Besides, the result in [3] and in assay [16] was inactive.
For `COP(=O)(OC)C(O)C(Cl)(Cl)Cl` (stereo unspecified), the Potency entry in [1], in assay [2], in [19], in assay [4], in [5] and in assay [6] was “inactive” each time. Moreover, the Potency entry in assay [7], in [8], in [9], in assay [11], in [12] and in assay [13] was “inactive” each time. Besides, the Potency entry in assay [14] and in assay [15] was “inactive” each time. For the same molecule, the activity change, positive = activation is 0.23% (inactive) in assay [20] (at 42.5 µM (top of the series)); -17% (inactive) and -12.3% (inactive) in assay [20] (at 92.4 µM (top of the series)). Moreover, the molecule was classed as inactive in assay [16].
For `Nc1ccc(-c2ccc(N)cc2)cc1`, the Potency entry in assay [1], in [4], in [5], in assay [6], in assay [7] and in assay [8] was “inactive” throughout. Further, the Potency entry in [9], in [11], in [12], in assay [13] and in assay [14] was “inactive” throughout. Also, the result in assay [3] and in assay [16] was inactive. For the same molecule, the Potency in assay [15] was 48.4 µM (active) and inactive.
For the molecule `CN(C)[C@@H]1C(=O)C(C(N)=O)=C(O)[C@@]2(O)C(=O)C3=C(O)c4c(O)cccc4[C@@](C)(O)[C@H]3[C@H](O)[C@@H]12`, the Potency result in [1], in [4], in assay [5], in assay [6], in assay [7] and in [9] was “inactive” throughout. Also, the Potency entry in assay [11], in assay [12], in assay [13], in assay [14] and in [15] was “inactive” each time. Further, the result in [16] was inactive.
For `Cc1cc(Cl)ccc1N`, the Potency result in assay [1], in assay [2], in assay [4], in assay [17], in assay [6] and in [9] was “inactive” throughout. In assay [13], the Potency entry is “inactive”. Also, the outcome in [3] and in [16] was inactive. Further, the Potency entry is “inactive and 38.9 µM (active)” in assay [5]; “inactive and 38.9 µM (active)” in assay [7]; “inactive and 38.9 µM (active)” in assay [12]; “inactive and 38.9 µM (active)” in assay [14]; “inactive and 38.9 µM (active)” in assay [15].

Values taken from PubChem BioAssay (Tox21).
